This note sets out measurements from the supplement of paper PMC6522484.

± gives the standard deviation of the averaged measurements.

For assay [1], the system named is DLD1. Kind of assay: cell viability (CellTiter-Glo) relative to plate median (fraction of plate median); higher = more viable cells. The conditions noted are these: 5 µM; treatment time 24 h; reporter: 7TFP. Put shortly: (§1)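 On parallel plates, a Tecan F500 reader recorded either firefly luciferase or CellTiterGlo luminescence. The plates held colorectal cancer cells stably transduced with lentiviral TCF/Wnt firefly luciferase reporters (7TFP or TCF4/Wnt), seeded in 384-well format and treated 24 h later with library compounds at a final 5 µM for 24 h. Per-well signals were normalised to the plate median (webcellHTS2, additive, no log transformation), and two independent replicates were averaged.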
(In ATP-based viability assays light output follows the ATP content of the culture.)

The next assay deals with HCT116. Described as above. The conditions noted are these: 5 µM; treatment time 24 h; reporter: TCF4/Wnt. Summed up:
as §1

Assay [2] relates to SW480. Described as above. The conditions noted are these: 5 µM; treatment time 24 h; reporter: 7TFP. Summed up:
as §1

Assay [3] relates to DLD1. In words: TCF/Wnt firefly luciferase reporter signal relative to plate median (fraction of plate median); higher = higher Wnt reporter signal. The conditions noted are these: 5 µM; treatment time 24 h; reporter: 7TFP. Put shortly:
as §1
A general note: Reporter assays use an easily measured gene product as a stand-in for the process of interest.

Assay [4] deals with SW480. The assay is described as above. As to conditions: 5 µM; treatment time 24 h; reporter: 7TFP. Summed up: as §1

As for `COc1cc(OC)c2c(c1Cl)O[C@@]1(C(=O)CC(=O)C[C@H]1C)C2=O`, the cell viability in the assay on DLD1 [1] was 1.02 ± 0.014; in the assay on HCT116, 0.983 ± 0.14; with SW480 [2], 1.005 ± 0.0071. For the same molecule, the “TCF/Wnt firefly luciferase reporter signal” value in the assay with DLD1 [3] was found to be 1.13 ± 0.057; in the assay with SW480 [4], 1.02 ± 0.028.
The like results for `O=C(O)CCC(=O)OC[C@@H](NC(=O)C(Cl)Cl)[C@H](O)c1ccc([N+](=O)[O-])cc1` were, in that order, 1 ± 0.12, 0.895 ± 0.04, 0.977 ± 0.027, 0.838 ± 0.044 and 0.97 ± 0.022.
The like results for `O=C(O)/C=C/c1ccccc1` were, in that order, 1.09 ± 0.17, 1.08 ± 0.092, 1.09 ± 0.035, 0.928 ± 0.086 and 1.05 ± 0.035.
The like results for `CCN(CC)CCNC(=O)c1ccc(N)cc1` were, in that order, 1 ± 0.083, 0.988 ± 0.06, 1.02 ± 0.055, 1.045 ± 0.0071 and 1.08 ± 0.099.
In the case of `CCOc1ccc(C(=O)c2cc(O)c(OC)c(OC)c2O)cc1`, the cell viability came out at 0.982 ± 0.054 with DLD1 [1], 0.925 ± 0.11 in the assay on HCT116 and 0.9935 ± 0.0021 with SW480 [2]. The “TCF/Wnt firefly luciferase reporter signal” value with DLD1 [3] turned out to be 1.09; in the assay on SW480 [4], 0.948 ± 0.062.
The like results for `CCOc1ccc(Cc2nccc3cc(OCC)c(OCC)cc23)cc1OCC` were, in that order, 0.876 ± 0.016, 0.885 ± 0.056, 0.921 ± 0.0071, 0.99 ± 0.13 and 0.95 ± 0.099.
The like results for `CCCCCC(=O)Cc1cc(O)cc(O)c1C(=O)Oc1cc(CC(=O)CCCCC)c(C(=O)O)c(OC)c1` were, in that order, 0.992 ± 0.04, 1.01 ± 0.018, 0.966 ± 0.012, 1.07 ± 0.15 and 1.14 ± 0.035.
Turning to `OCc1cccnc1`, the cell viability in the assay on DLD1 [1] was 0.978 ± 0.088; in the assay on HCT116, 1.05 ± 0.17; with SW480 [2], 0.934 ± 0.016. Besides, the “TCF/Wnt firefly luciferase reporter signal” value in the assay on DLD1 [3] was determined as 0.988 ± 0.12; in the assay on SW480 [4] it was 0.917 ± 0.017.
The like results for `C[C@]1(OC(=O)/C=C/c2ccccc2)C[C@@H](O)[C@]2(O)C=CO[C@@H](O[C@@H]3O[C@H](CO)[C@@H](O)[C@H](O)[C@H]3O)[C@@H]21` were, in that order, 1.035 ± 0.0071, 1.02 ± 0.11, 1.06 ± 0.05, 1.12 ± 0.028 and 1.03 ± 0.05.
As to `CC1(C)S[C@@H]2[C@H](NC(=O)[C@H](N)c3ccccc3)C(=O)N2[C@H]1C(=O)O`, the figures for the cell viability in the assay on DLD1 [1], with HCT116 and in the assay on SW480 [2] were 0.963 ± 0.0099, 1.14 ± 0.13 and 0.969 ± 0.1, respectively. Moreover, the “TCF/Wnt firefly luciferase reporter signal” value is 1 ± 0.083 in the assay on DLD1 [3] and 0.917 ± 0.027 in the assay on SW480 [4].
Turning to `C[C@H]1C[C@@H]2[C@H]([C@@H](O)C[C@@]3(C)[C@H]2CC[C@]3(O)C(=O)COC(=O)CCC(=O)O)[C@@]2(C)C=CC(=O)C=C12`, the cell viability in the assay on DLD1 [1] stood at 0.918 ± 0.13; in the assay with HCT116, 1.01 ± 0.018; with SW480 [2] it was 0.921 ± 0.012. Also, the entries for the “TCF/Wnt firefly luciferase reporter signal” value with DLD1 [3] and in the assay on SW480 [4] were 0.964 ± 0.044 and 0.997 ± 0.061, respectively.
Take `C#C[C@]1(O)CC[C@H]2[C@@H]3CCC4=CC(=O)CC[C@@H]4[C@H]3CC[C@@]21C`: the cell viability amounted to 1.15 ± 0.085 in the assay with DLD1 [1], 0.9935 ± 0.0092 with HCT116 and 1.04 ± 0.064 with SW480 [2]. Moreover, the figures for the “TCF/Wnt firefly luciferase reporter signal” value in the assay with DLD1 [3] and in the assay on SW480 [4] were 0.847 ± 0.27 and 0.931 ± 0.03, respectively.
In the same order, the values of `O=C1c2c(O)ccc(O)c2C(=O)c2c(NCCNCCO)ccc(NCCNCCO)c21` are 1.09 ± 0.078, 0.635 ± 0.19, 0.997 ± 0.018, 0.936 ± 0.03 and 0.436 ± 0.04.
As for `Cc1cc(N)c2ccccc2[n+]1CCCCCCCCCC[n+]1c(C)cc(N)c2ccccc21`, the cell viability in the assay on DLD1 [1] was determined as 0.995 ± 0.092; in the assay on HCT116, 0.907 ± 0.042; with SW480 [2], 0.989 ± 0.087. For the same molecule, the “TCF/Wnt firefly luciferase reporter signal” value in the assay on DLD1 [3] stood at 0.751 ± 0.18; in the assay with SW480 [4] it was 0.793 ± 0.11.
In the same order, the values of `CN(C)CCN(Cc1ccccc1)c1ccccn1` are 0.9435 ± 0.0078, 0.925 ± 0.13, 1 ± 0.022, 1 ± 0.25 and 1.03 ± 0.05.
